Measured values from PubChem BioAssay (Tox21).
Records with an inconclusive call do not appear. Where a call stands in place of a potency, no number is given. Calls of active or inactive are those of the source. Calls come from the whole dose curve; as a rule, active = well fitted curve in the direction sought with a large enough effect in the repeat runs; inconclusive = weak or mixed curves; inactive = no such curve, though single readings can be large; an effect the other way counts as inactive or inconclusive.

Test system: not listed separately
Assay: qHTS assay to identify small molecule antagonists of the androgen receptor (AR) signaling pathway using the MDA cell line - cell viability counter screen (AID 743041; note: nearly all actives have a fitted effect of over 45% in size)
Conditions: MDA-kb2 viability, CellTiter-Fluor, 16 h, cells co-treated with R1881 androgen agonist; series mostly up to 70.3 µM
Method in brief: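 Cells were plated at 3,000 per well and left 5 h. Compounds in DMSO were then pinned in, followed by R1881. After 16 h at 37C, CellTiter-Fluor fluorescence gave viability.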
Potency is the fitted concentration of half-maximal effect.

SMILES | Potency
O=C1C(O)=C(O)C(=O)C(O)=C1O | inactive
O=C(O)C(S)C(S)C(=O)O (stereo not given) | inactive
CNC(=O)CN(CCN(CCN(CC(=O)[O-])CC(=O)NC)CC(=O)[O-])CC(=O)[O-].O.[Gd+3] | inactive
O=[N+]([O-])c1ccc(NCCO)c(OCCO)c1 | 54.5 µM (active)
O=C(OCCCCCCOC(=O)c1ccccc1)c1ccccc1 | inactive
CCC(C)c1cc(C(C)(C)C)c(O)c(C(C)(C)C)c1 (stereo not given) | inactive
Nc1cc(C(=O)O)c(O)c(S(=O)(=O)O)c1 | inactive
COc1ccc(C)cc1[N+](=O)[O-] | inactive
CC(C)O.CC(C)O.CCOC(=O)/C=C(\C)O.CCOC(=O)/C=C(\C)O.[Ti] | inactive
CC(C)CC(=O)C1C(=O)c2ccccc2C1=O | inactive
CCNc1cc(O)ccc1C | inactive
C/C=C/C(=O)CC | inactive
CN1CCC(N(Cc2cccs2)c2ccccc2)CC1 | inactive
CCOc1ccc(N=Nc2ccc(/C=C/c3ccc(N=Nc4ccc(OCC)cc4)cc3S(=O)(=O)O)c(S(=O)(=O)O)c2)cc1 | 53.6 µM (active)
CCCCOC(=O)CCCCCCCC(=O)OCCCC | inactive
CCCCCCCC#N | inactive

Biological target: Androgen receptor (Homo sapiens) (UniProt P10275)
Sequence (P10275 whole entry, looked up): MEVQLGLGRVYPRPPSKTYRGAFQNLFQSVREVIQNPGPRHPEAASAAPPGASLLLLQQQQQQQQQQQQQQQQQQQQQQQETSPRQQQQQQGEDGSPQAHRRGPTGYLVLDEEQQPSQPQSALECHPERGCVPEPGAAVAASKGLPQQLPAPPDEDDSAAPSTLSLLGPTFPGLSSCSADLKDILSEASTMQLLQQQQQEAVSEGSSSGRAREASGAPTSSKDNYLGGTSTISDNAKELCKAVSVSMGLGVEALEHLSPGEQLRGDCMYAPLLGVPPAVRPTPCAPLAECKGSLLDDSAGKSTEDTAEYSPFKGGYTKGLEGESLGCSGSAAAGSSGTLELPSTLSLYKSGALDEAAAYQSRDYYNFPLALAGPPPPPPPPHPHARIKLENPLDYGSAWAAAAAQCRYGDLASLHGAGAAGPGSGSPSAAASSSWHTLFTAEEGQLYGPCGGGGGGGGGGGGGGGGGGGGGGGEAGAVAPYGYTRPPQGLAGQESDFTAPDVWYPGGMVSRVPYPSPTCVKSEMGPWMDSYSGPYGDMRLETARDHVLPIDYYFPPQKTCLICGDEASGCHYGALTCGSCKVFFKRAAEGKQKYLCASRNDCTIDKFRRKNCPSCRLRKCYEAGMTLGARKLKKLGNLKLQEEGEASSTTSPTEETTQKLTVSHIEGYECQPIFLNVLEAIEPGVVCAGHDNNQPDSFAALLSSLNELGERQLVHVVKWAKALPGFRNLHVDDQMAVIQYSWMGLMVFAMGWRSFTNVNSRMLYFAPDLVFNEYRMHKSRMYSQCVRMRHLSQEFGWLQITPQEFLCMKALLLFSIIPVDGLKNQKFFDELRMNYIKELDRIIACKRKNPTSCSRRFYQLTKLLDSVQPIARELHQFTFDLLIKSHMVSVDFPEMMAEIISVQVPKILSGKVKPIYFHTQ
Assay: qHTS assay to identify small molecule antagonists of the androgen receptor (AR) signaling pathway using the MDA cell line (AID 743042; note: nearly all actives have a fitted effect of over 55% in size)
Conditions: MDA-kb2 AR-luc, MMTV luciferase, R1881 antagonist, 16 h; series mostly up to 70.3 µM
Method in brief: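 Antagonist mode: compounds plus R1881 agonist added to MDA-kb2 AR-luc cells, incubated 16 h at 37C. Luciferase reporter luminescence quantified, with multiplexed CellTiter-Fluor readout for cell viability.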

SMILES | Potency
Cc1nn(C)c(Oc2ccccc2)c1/C=N/OCc1ccc(C(=O)OC(C)(C)C)cc1 | 0.0024 µM (active)
O=C(O)C1(C(=O)Nc2ccc(Cl)cc2Cl)CC1 | inactive
O=[N+]([O-])c1ccc(NCCO)c(OCCO)c1 | inactive
CC(C)CC(=O)C1C(=O)c2ccccc2C1=O | inactive
